Compound activity from PubChem BioAssay.
Shown are actives, neighbours in structure and some others; about 9.6% of the full set was active somewhere.
Cav3 T inh: inhibitors of human Cav3.2 T-type calcium channel | O95180 | Cav3.2-expressing cells, Fluo-4 calcium fluorescence FDSS; stronger effect = lower value | B-score at 10 µM | 100,000 tested, 4% active | AID 449739;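 active means single-dose well whose peak fluorescence ratio is a statistical outlier from its plate by either plate-standardised score or position-corrected B-score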
PLAP activator: activates human placental alkaline phosphatase. 96,000 tested, 1.2% active. activation fold at 20 µM. purified PLAP enzyme, luminescent substrate read-out; stronger effect = higher value. P05187; in the data active means activation fold above about 2
PostGolgi yeast: growth inhibition of a yeast mutant, post-Golgi transport screen | post-Golgi transport phenotypic cell assay | inhibition, % at 10 µM | 98,000 tested, 0.9% active | AID 739;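 further: yeast cells grown in 1536-well plates; yeast grown about 18 h at 30C before absorbance read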
hDAT+cocaine: changed human dopamine transporter uptake under cocaine IC80; 110,000 tested, 1.3% active; LLC-PK1 hDAT cells, [14C]-dopamine uptake with cocaine IC80; actives deviate in either direction; B-score at 10 µM;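 active means Z score or B-score, a plate-position-corrected score, falls beyond the plate's 99.7% confidence bounds, in either direction; inactive means both scores lie inside the 99.7% bounds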;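 further: scored against the spread of the other compound wells on the same plate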
PostGolgi ctrl: growth of the yeast control strain, post-Golgi counter-screen; efflux-deficient yeast background strain, growth absorbance A615, 16 h; inhibition, % at 10 µM; 98,000 tested, 5% active
* hit, by the source's call; . = not tested or not shown; ! = repeats disagree. Unless noted, no stated cut-off is given here; in the data, active means inhibition above about 30%; inactive means the rest.

SMILES	Cav3 T inh	PLAP activator	PostGolgi yeast	hDAT+cocaine	PostGolgi ctrl
Cc1cc(NS(=O)(=O)c2ccccc2)cc(Cl)c1O	-1.5	0.9	1	0.011	12
COc1ccc(C2N(c3ccccn3)C(=O)C3CCCN32)c(OC)c1 (stereo not given)	-0.38	1.3	7	-1	5
Cc1cc(C(F)F)nn1CC(=O)NCc1ccccc1F	0.42	.	.	-0.71	.
CCOC(=O)c1c(C)[nH]c(C(=O)Cn2nnc(-c3ccccc3Cl)n2)c1C	0.68	0.9	2	-0.03	-2
O=C(Nc1ccccc1-c1nnc(SCc2ccccc2)o1)c1ccccc1	-5.8*	0.9	9	-0.36	18
COc1ccc(COC[C@H](C)[C@H](O)[C@@H](C)[C@H]2OC(=O)[C@@H]2C)cc1	-0.88	.	.	0.14	.
COc1ccc(-n2c(Cc3cccn3C)nnc2SCC(=O)Nc2nc(C)cs2)cc1	.	1.1	-5	.	-5
O=C(c1cc(-c2ccc(Cl)cc2)n(-c2ccc(Cl)c(Cl)c2)n1)N1CCOCC1	.	1.4	-9	1.4	40*
c1ccc(-c2csc(NNC3=NCCCCC3)n2)cc1	0.53	2.1*	2	0.095	-5
S=C(NCc1ccco1)N1CCN(Cc2ccc(Cl)cc2Cl)CC1	-3.6*	1.1	8	1.9	32*
C/C(=C\C(=O)OCCCCCCCCC(=O)O)C[C@@H]1OC[C@H](C[C@@H]2O[C@H]2[C@@H](C)[C@H](C)O)[C@@H](O)[C@H]1O	0.49	.	.	-0.46	.
COc1ccc(OC)c(NC(=S)N2CCN(c3ccccn3)CC2)c1	1.2	0.9	0	-8.8*	-1
Cc1ccc(C(=O)O)cc1S(=O)(=O)N1CCSCC1	0.61	1.1	1	-9.1*	-5
COc1ccc(NC(=O)c2cc3sccc3n2Cc2ccc(F)cc2)cc1OC	-2.7	1.4	2	2.2	33*
Cc1cc(C(=O)Cn2nnc(-c3ccc(Cl)cc3)n2)c(C)n1CC1CCCO1 (stereo not given)	-5.2*	.	22	0.24	33*
CCCCCCCn1c(=N)n(CC(=O)c2ccco2)c2ccccc21	-2.6*	1	5	-0.39	8
Cc1cc(=O)oc2c1c(C)nn2-c1nn[nH]n1	-0.029	0.9	-1	-0.43	-2
COc1ccc2[nH]c(=O)c(CN(Cc3cccs3)Cc3nnnn3C(C)(C)C)cc2c1	-3	1.3	5	2.5*	19
CCCS(=O)(=O)N1CCCC(C(=O)NCCCN(CC)c2cccc(C)c2)C1 (stereo not given)	0.4	1.3	13	0.47	31*
CCn1c(C)nc2cc(C(=O)NNS(=O)(=O)c3c(C)c(C)cc(C)c3C)ccc21	.	2*	-5	1.6	15
Cc1ccc(C23CC4CC(CC(NC(=O)NC(C)(C)CO)(C4)C2)C3)cc1	0.35	2.3*	-2	-1.2	38*
CN1CCN(CC(=O)Nc2ccc(Oc3ccccc3)cc2)CC1	1.4	1.4	10	-0.095	28
COc1ccc(N2CCN(C(=O)c3cc4c(-c5cccc(OC)c5)nn(C)c4s3)CC2)cc1	-0.58	1.1	8	2*	12
Cc1cc(SCC(=O)N2CCC(c3noc4ccc(F)cc34)CC2)nc2ccccc12	-5*	1	10	2	34*
OCCNc1cc(-n2nc(-c3ccccc3)cc2-c2ccccc2)ncn1	-1.6	1.4	3	3.7*	11
SMILES	Cav3 T inh	PLAP activator	PostGolgi yeast	hDAT+cocaine	PostGolgi ctrl
N/C(=N\OC(=O)c1ccccc1[N+](=O)[O-])c1cccnc1	0.12	0.9	-2	-1.3	0
COc1ccc(CCNC(=O)C(=O)NCc2ccc(C(C)C)cc2)cc1OC	-7.3*	1.2	-12	0.049	-4
Cc1ccc(S(=O)(=O)c2c(N)n(NC(=O)c3ccccc3C)c3nc4ccccc4nc23)cc1	.	1.9	1	-2.3	15
Cc1ccc(CN2CC34C=CC(O3)C(C(=O)NCc3ccc5c(c3)OCO5)C4C2=O)cc1 (stereo not given)	-0.2	1.4	-2	-8.1*	5
CCCCn1c(=NC(=O)c2ccco2)c(C(=O)OCC)cc2c(=O)n3ccccc3nc21	0.64	1.1	4	0.85	6
O=C1C2ON(c3ccc(Br)cc3)C(c3cccnc3)C2C(=O)N1C1CCCCC1 (stereo not given)	.	1	102*	.	85*
CC(=O)Nc1ccc(S(=O)(=O)NC2=C(N3CCN(c4ccc(F)cc4)CC3)C(=O)c3ccccc3C2=O)cc1	.	1.8	-6	.	13
CCCCn1c(CCn2nc(C)c(Br)c2C)n[nH]c1=S	0.095	2.1*	-6	-0.15	5
CC1CCN(c2cc(C#N)c(C#N)cc2[N+](=O)[O-])CC1	-0.026	1	0	-0.59	76*
Cc1cccc(C)c1-n1c(C)cc(/C=C2\NC(=O)NC2=O)c1C	-6.8*	.	.	0.5	.
Cc1ccc(C(=O)ON=C2CCN(c3ccc([N+](=O)[O-])cc3)CC2)cc1	0.25	1	5	-0.38	18
COc1ccc2cc(C(c3nnnn3C3CCCC3)N3CCCCCC3)c3nnnn3c2c1 (stereo not given)	-0.25	.	.	-0.73	.
Cc1cc(C(C)(C)C)ccc1OCCN1CCCC1	1	1.4	67*	-1.4	29
COc1ccc(Cn2nnnc2C(c2cccs2)N2CCSCC2)cc1 (stereo not given)	-2.2	0.8	16	0.16	13
CC(=O)Cc1nsc(Nc2ccc3c(c2)OCCO3)n1	1.5	1.4	-3	0.41	14
CSc1nc(NC(C)(C)C)nc(Oc2ccc(=O)n(C)n2)n1	0.13	0.8	-16	-0.34	-4
Cc1cc(NC(=O)c2cc(C(C)C)on2)nn1Cc1ccc(Cl)cc1	-7.1*	1.2	-11	-0.94	21
O=C(CSc1nc2ccccc2s1)Nc1ncccn1	0.34	1.4	11	-0.17	-4
Cc1cc(C)c2nc(C(F)(F)F)nc(NCCCN3CCOCC3)c2c1	-3.6	1.6	41*	0.16	30
O=C(CSc1nccn1-c1ccc(Cl)cc1)NCc1ccc2c(c1)OCO2	.	0.8	-11	1.9	16
CCOC(=O)N1CCN(c2ncnc3c2[nH]c2ccc(F)cc23)CC1	0.21	0.9	-2	0.17	7
Cc1cc(C(=O)NNC(=S)NCC2CCCO2)cs1 (stereo not given)	0.27	2.2*	-8	-0.65	4
COc1cc(OC)c(-c2nn3c(-c4ccco4)nnc3s2)cc1OC	2.3	1.4	4	0.069	34*
COc1ccc(-n2c(Cc3cccn3C)nnc2SCC(=O)Nc2ccc(Cl)cc2)cc1	-4.5*	1.3	-7	-0.25	7
CCN(CC)C(=O)CSCc1cnn(-c2ccccc2)c1-n1cccc1	-1.3	1.4	-12	0.37	3
SMILES	Cav3 T inh	PLAP activator	PostGolgi yeast	hDAT+cocaine	PostGolgi ctrl
O=C(CN(c1ccc2c(c1)OCCO2)S(=O)(=O)c1ccccc1)NCc1ccco1	0.49	0.8	8	0.2	16
C=CCc1ccc(O)c(-c2cc(CC=C)ccc2O)c1	-5*	.	.	-0.056	.
CCOC(=O)C1CCN(CC(=O)Nc2c(C(=O)OC)[nH]c3ccc(Cl)cc23)CC1	-1.4	0.9	3	0.72	10
O=C(Nc1nc2ccccc2[nH]1)C1CCCO1 (stereo not given)	0.32	2.5*	2	-0.98	-2
Cc1n[nH]c(C)c1CCOc1ccc(C(C)C)cc1	-5.4*	1.3	10	0.05	9
CC(C)N(Cc1nc(-c2ccccc2)no1)C(=O)CSc1ccccc1	-4.2*	1.5	-7	0.22	26
